Screening data from PubChem.
A selection: hits, their analogues and other compounds. The true share with any hit is near 21%.
DT40 TDP1 CPT: qHTS for Inhibitors of human tyrosyl-DNA phosphodiesterase 1 (TDP1): qHTS in cells in presence of CPT. chicken DT40 Tdp1-/-;hTDP1 cells + 20 nM CPT, ATP luminescence, 48 h. Potency, µM (doses to about 46.2 µM), inactives show at the highest dose activity change, negative = growth inhibition, most hits filed as inhibitors. actives 12% (n = 420,000). AID 686979, 2013; also: potency is read from the fitted curve at half-maximal effect; % is scaled to controls: 0 for no effect and ±100 for the full control effect; nearly all actives have a fitted effect of over 55% in size
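Chicken DT40 Tdp1-/- cells stably complemented with human TDP1 were seeded at 400 cells/well in medium containing 20 nM camptothecin, exposed to pin-transferred compounds, and grown at 37 °C for at least 48 hr. Viability was read as ATP luminescence.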
D3 antag: qHTS of D3 Dopamine Receptor Antagonist: qHTS | D(3) dopamine receptor (Homo sapiens), P35462 | D3R cells, DiscoveRx beta-arrestin luminescence, antagonist mode; active compounds read low | max response, negative = inhibition, % | actives 2.5% (n = 360,000) | AID 652054, 2013; in the data active = max response below about -50%; inconclusive = no clear call, values can overlap the other calls; also: % is scaled to controls: 0 for no effect and ±100 for the full control effect
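Cells plated overnight at 1500 cells/well, then exposed to library compounds with dopamine controls for 90 minutes at 37 degrees C. DiscoveRx reagent added for 30–60 minutes at room temperature; luminescence read, quantitative HTS format.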
TDP1 cell noCPT: qHTS for Inhibitors of human tyrosyl-DNA phosphodiesterase 1 (TDP1): qHTS in cells in absence of CPT. Potency, µM (highest dose often 46.2 µM), without a hit: at the highest dose activity change, negative = growth inhibition, usual class: inhibitors. actives 15% (n = 420,000). DT40 Tdp1-/- hTDP1 cells, no CPT, ATP luminescence, 48 h; also: potency is read from the fitted curve at half-maximal effect; % is scaled to controls: 0 for no effect and ±100 for the full control effect; nearly all actives have a fitted effect of over 55% in size
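No-CPT arm: Tdp1-/-;hTDP1 DT40 cells (400/well) plus compounds, incubated ≥48 hr at 37 °C. Readout CellTiter-Glo luminescence.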
D3 ag: qHTS of D3 Dopamine Receptor Agonist: qHTS; D(3) dopamine receptor (Homo sapiens), P35462; D3R DiscoveRx beta-arrestin cells, luminescence, 90 min; max activation, %; actives 0.58% (n = 410,000); in the data active = max activation above about 30%; also: 0% is about no effect
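Agonist-mode cell screen: cells plated at 1500/well and incubated overnight at 37 °C, then exposed to library compounds for 90 min at 37 °C. Detection reagent was added for 30–60 min at room temperature, and luminescence was read.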
ClpP mod: qHTS Assay for Activators of ClpP; ATP-dependent Clp protease proteolytic subunit (Bacillus subtilis (strain 168)), P80244; purified B. subtilis ClpP, FRET peptide cleavage, 20 min; Potency, µM (titrated, usually from 57.5 µM), for the others: top-dose activity change, negative = active; actives 1.9% (n = 340,000); AID 651965, 2013; active = well fitted falling curve with a large enough effect; inconclusive = small, poorly fitted or top-dose-only effect; inactive = no such curve, though single readings can be large or run the other way; also: potency is read from the fitted curve at half-maximal effect; the source files actives as falling curves though it sought activators and does not explain the sign; nearly all actives have a fitted effect of over 65% in size
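Purified B. subtilis ClpP, 10 microg/mL final in Tris/HCl pH8 with KCl, BSA, glycerol and Tween-20, cleaved an Abz/nitrotyrosine-quenched decapeptide. Fluorescence (ex 320, em 430) was read at 0 and 20 min at room temperature. Delta was normalized to 5.8 microM ADEP and DMSO/no-enzyme controls.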
IL-1B inflam inh: qHTS for Inhibitors of Inflammasome Signaling: IL-1-beta AlphaLISA Primary Screen; THP-1 LPS/ATP IL-1B secretion, AlphaLISA, 16 h; active compounds read low; activity change, % at 57.5 µM; actives 4.7% (n = 360,000); in the data active = activity change below about -50%; inconclusive = mostly about -30% to -49%; also: % is scaled to controls: 0 for no effect and ±100 for the full control effect
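THP-1 cells pretreated 1 hr with compounds (up to 57.5 uM final), then stimulated with LPS (250 ng/mL final) plus ATP (1.25 mM final); secreted IL-1B measured by AlphaLISA after 16 hr, decreased signal indicating inhibition.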
* marks the source's active call; other numbers are inactive results; i = inactive; ? = inconclusive; . = not tested or not shown; [ ] = remark or other dose. Unless noted, calls follow the shape of the dose curve; as a rule, active = well fitted inhibition curve with a large enough effect; inconclusive = small, poorly fitted or top-dose-only effect; inactive = flat fitted curve, though single readings scatter.

SMILES	DT40 TDP1 CPT	D3 antag	TDP1 cell noCPT	D3 ag	ClpP mod	IL-1B inflam inh
O=C(N/C(=C/C=C/c1ccccc1)C(=O)N1CCOCC1)c1ccccc1Br	-5%	-6	-9%	-4	.	-13
COC1CCN(Cc2cn(Cc3ccccc3)nc2-c2cc3ccccc3o2)CC1	?	-27	26µM*	-6	-15%	?
COc1cccc(Nc2ncc3nc(CCc4ccccc4)c(=O)n(C4CC4)c3n2)c1	-9%	.	-14%	.	.	.
CCCCNC(=O)c1cc(-c2ccc(F)cc2)on1	13µM*	-17	?	-8	-1%	42
O=C(c1ccco1)N1CCN(C(=O)c2cnn3c(C(F)(F)F)cc(-c4cccs4)nc23)CC1	-24%	16	?	14	-18%	-13
COC(=O)C1CCN(CC(=O)Nc2ccc(C(=O)Nc3ccccc3OC)cc2)CC1	?	0	?	6	-6%	-13
CCOC(=O)CSc1ccc2ccccc2n1	-8%	-23	-14%	-13	-4%	3
CC(C)=CCC1=C(O)[C@](O)(CC=C(C)C)C(=O)C(C(=O)CC(C)C)=C1O	-36%[9.04 µM]	.	-27%[9.04 µM]	.	.	.
Cc1ccc(S(=O)(=O)N2CCN(C(=O)CCC(=O)Nc3ccc(F)cc3F)CC2)cc1	-26%	12	-12%	5	0%	?
Cc1ccc(S(=O)(=O)Nc2ccc(O)c3cccnc23)cc1	2.9µM*	-10	6.5µM*	8	.	74
Oc1c(CN2CCCC(C(F)(F)F)C2)cc(Cl)c2ccccc12 (stereo not given)	18µM*	-16	?	-8	-1%	-25
O=C(Nc1ccc2c(c1)OCO2)c1cc(C2CCCCN2C(=O)c2ccc3c(c2)CCO3)on1 (stereo not given)	26µM*	-12	26µM*	-1	-2%	-13
Clc1ccccc1OCCCCN1CCCC1	-11%	-85*	-15%	-29	5%	13
Cc1ccc(N(Cc2ccccc2)C(=O)c2ccc(F)c(S(=O)(=O)N3CCOCC3)c2)cc1	?	-12	23µM*	-6	1%	9
O=C1C2CC=CCC2C(=O)N1c1ccc(OCC(O)Cn2nnc3ccccc32)cc1 (stereo not given)	?	12	23µM*	11	-1%	50
COc1cc(Nc2c(C#N)cnc3cc(OCCCN4CCN(C)CC4)c(OC)cc23)c(Cl)cc1Cl	?	.	?	-11	.	.
CCOP(=O)(OCC)C(NC(=O)NS(=O)(=O)c1ccc(C)cc1)c1ccccc1 (stereo not given)	-5%	-17	-14%	5	-1%	-11
COc1ccc(Nc2cc(C(=O)NCc3ccccc3OC)c3ccccc3n2)cc1	-20%	.	?	-10	84%	.
Cc1cccc(C)c1NC(=O)Cn1c(=O)n(Cc2ccccc2)c(=O)c2c(C)c(C(=O)N(C)C)sc21	16µM*	.	?	-3	-5%	.
CC1=C(C(=O)N(C)C)CC(CC(=O)NC(c2ccccc2)c2ccccc2)C(=O)N1Cc1ccc(F)cc1 (stereo not given)	?	-28	18µM*	2	2%	23
CC(C)N(Cc1ccccc1)S(=O)(=O)c1ccc(F)cc1	?	-7	9.2µM*	3	.	-20
CCOc1ccccc1CNC(=O)CCc1c(C)nn(-c2ccc(N3CCCC3)nn2)c1C	?	.	21µM*	5	-2%	.
Cc1cc(NC(=S)N(Cc2ccc(Br)cc2)Cc2ccc(C(=O)O)cc2)ccc1Cl	-17%	-18	?	-9	.	?
C=CCn1c(C)cc(C(=O)COC(=O)/C=C/c2cccc(OC)c2)c1C	-29%	19	-19%	19	-18%	5
Cc1cc(CCCCCCCCc2cc(C)cc(=O)o2)oc(=O)c1	?	22	16µM*	9	3%	7
SMILES	DT40 TDP1 CPT	D3 antag	TDP1 cell noCPT	D3 ag	ClpP mod	IL-1B inflam inh
COc1ccc(C(=O)C[n+]2cc(Br)cc3ccccc32)cc1	?	.	22µM*	.	-6%	.
O=C(CCc1nc(-c2ccccc2F)no1)Nc1ccc(Oc2ccccc2)cc1	23µM*	-18	10µM*	3	0%	20
OC(CN1CCN(Cc2ccccc2)CC1)c1ccc(F)cc1 (stereo not given)	13%	-18	-29%	-45	0%	16
COc1ccccc1CNC(=O)C(=O)NCC(c1cccs1)S(=O)(=O)c1ccccc1 (stereo not given)	?	.	16µM*	-17	0%	.
CC(=O)N1c2ccc(S(=O)(=O)N3CCC(C(=O)N4CCC(C)CC4)CC3)cc2CC1C (stereo not given)	?	-18	?	17	3%	?
COc1cc(OC)cc(-c2c(-c3ccc(F)cc3)c3cc(-c4ccc(OC)nc4)ccc3n2C)c1	?	20	23µM*	-12	4%	6
CC1CCN(S(=O)(=O)c2ccc(C(=O)Nc3nnc(-c4ccco4)o3)cc2)CC1	15µM*	13	18µM*	5	-3%	i
COc1ccc(/C=C/C(=O)N2CCC(c3nc4ccccc4o3)CC2)cc1OC	?	.	16µM*	-1	?	.
COc1ccc(NC(=O)C2CC(=O)n3ncnc3N2)cc1 (stereo not given)	-1%	14	-6%	2	-1%	14
COc1ccc(OC)c(C(C(=O)NCc2ccco2)N(C(=O)Cn2nnc3ccccc32)C2CC2)c1 (stereo not given)	13µM*	-10	16µM*	-5	-3%	0
O=[N+]([O-])c1ccccc1-c1cc(-c2ccccc2O)n[nH]1	?	13	?	-5	-6%	-74*
Cc1ccc(S(=O)(=O)CCSc2n[nH]c(=O)n2-c2ccc3c(c2)OCCO3)cc1	?	15	21µM*	1	-1%	?
CCOc1ccc(NC(=O)COC(=O)CNC(=O)c2ccc(-c3ccccc3)cc2)cc1	-1%	6	?	-3	-2%	3
Cc1ccc(S(=O)(=O)N(C)CCCC(=O)NCc2ccc3c(c2)OCO3)cc1	-15%	0	23µM*	1	1%	26
